Results published in PubChem BioAssay (EPA / NIEHS).
Inconclusive results are not listed. Calls of active or inactive are those of the source. How the source made its calls, unless noted: active means hit-call score of the fitted dose curve at least 0.9, where 1 is the maximum; inconclusive means response in the unintended direction; inactive means score below 0.9.

What was measured:
[1] = tested on: DIO1 (gene 1733); experiment: CCTE_GLTED_hDIO1: CCTE's human Deiodinase 1 (DIO1) Inhibition Assay, Great Lakes Toxicology and Ecology Division (GLTED) Lab (AID 2283987);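 further: isolated human DIO1 enzyme in a cell-free setup rather than cells; enzyme activity read as free iodide liberated from substrate via Sandell-Kolthoff colorimetry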
In short: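 Chemicals are tested on human DIO1 without cells for 3 h. Uninhibited enzyme frees iodide, which speeds cerium(IV) reduction by arsenic and is read by spectrophotometry.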

[2] = biological target: Nucleoli Translocation, AR (gene 367) (UniProt P10275); experiment: UPITT_HCI_U2OS_AR_TIF2_Nucleoli_Antagonist: University of Pittsburgh U2OS Androgen Receptor-Transcriptional Intermediary Factor 2 (AR-TIF2) Antagonism High Content Imaging Assay for Nucleoli Translocation (AID 2283997)
In short: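 Antagonism is read as loss of nucleolar AR-RFP signal relative to DHT, imaged in U2OS cells also carrying GFP-TIF2. Compounds screened at 20 uM final, 0.2% DMSO; primary actives retested in triplicate.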

[3] = biological target: Nucleoli Translocation, AR (gene 367) (UniProt P10275); experiment: UPITT_HCI_U2OS_AR_TIF2_Nucleoli_Agonist: University of Pittsburgh U2OS Androgen Receptor-Transcriptional Intermediary Factor 2 (AR-TIF2) Agonism High Content Imaging Assay for Nucleoli Translocation (AID 2283998)
In short: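 High-content images quantify nucleolar accumulation of RFP-fused AR in cells also expressing GFP-TIF2; the endpoint is fitted as signal gain versus DMSO controls across final concentrations of 0.195 to 50 uM.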

[4] = biological target: PGR (gene 5241) (UniProt P06401); experiment: TOX21_PR_LUC_Followup_Antagonist: Tox21 HEK293 Progesterone Receptor (PR) Antagonism Luciferase Follow-Up Assay (AID 2283938);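 further: curve fitted upward as signal gain over DMSO baseline despite antagonist label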
In short: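 Luciferase reporter in HEK293-PR-A-luc cells: 16 h compound treatment at 37C, ONE-Glo luminescence detection, DMSO as negative control and baseline.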

[5] = TOX21_PR_LUC_Followup_Antagonist_viability: Viability Assessment in the Tox21 HEK293 Progesterone Receptor (PR) Antagonism Luciferase Follow-Up Assay (AID 2283940)
In short: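 Read-out: CellTiter-Glo ATP luminescence, loss of signal taken as reduced viability. Cells: HEK293-PR-A-luc, 3,000/well, 5 h settling, then 16 h compound exposure at 37C, 0% CO2.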

[6] = TOX21_PR_LUC_Followup_Agonist_viability: Viability Assessment in the Tox21 HEK293 Progesterone Receptor (PR) Agonism Luciferase Follow-Up Assay (AID 2283941);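 further: loss of signal means cytotoxicity so actives lower viability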
In short: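 Cytotoxicity counter-screen: ATP content by CellTiter-Glo luminescence, loss of signal = reduced viability. HEK293-PR-A-luc, 3,000 cells/well, compound exposure 16 h, 37C.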

[7] = biological target: PGR (gene 5241) (UniProt P06401); experiment: TOX21_PR_LUC_Followup_Agonist: Tox21 HEK293 Progesterone Receptor (PR) Agonism Luciferase Follow-Up Assay (AID 2283937; active means hit-call score of the fitted dose curve at least 0.9, where 1 is the maximum; inactive means score below 0.9)
In short: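 Luminescence read-out (ONE-Glo, 30 min at room temperature) of PR-driven luciferase in HEK293-PR-A-luc cells after 16 h compound exposure at 37C; gain of signal fitted relative to DMSO baseline.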

Chain of PGR (gene 5241) (P06401 whole entry, looked up): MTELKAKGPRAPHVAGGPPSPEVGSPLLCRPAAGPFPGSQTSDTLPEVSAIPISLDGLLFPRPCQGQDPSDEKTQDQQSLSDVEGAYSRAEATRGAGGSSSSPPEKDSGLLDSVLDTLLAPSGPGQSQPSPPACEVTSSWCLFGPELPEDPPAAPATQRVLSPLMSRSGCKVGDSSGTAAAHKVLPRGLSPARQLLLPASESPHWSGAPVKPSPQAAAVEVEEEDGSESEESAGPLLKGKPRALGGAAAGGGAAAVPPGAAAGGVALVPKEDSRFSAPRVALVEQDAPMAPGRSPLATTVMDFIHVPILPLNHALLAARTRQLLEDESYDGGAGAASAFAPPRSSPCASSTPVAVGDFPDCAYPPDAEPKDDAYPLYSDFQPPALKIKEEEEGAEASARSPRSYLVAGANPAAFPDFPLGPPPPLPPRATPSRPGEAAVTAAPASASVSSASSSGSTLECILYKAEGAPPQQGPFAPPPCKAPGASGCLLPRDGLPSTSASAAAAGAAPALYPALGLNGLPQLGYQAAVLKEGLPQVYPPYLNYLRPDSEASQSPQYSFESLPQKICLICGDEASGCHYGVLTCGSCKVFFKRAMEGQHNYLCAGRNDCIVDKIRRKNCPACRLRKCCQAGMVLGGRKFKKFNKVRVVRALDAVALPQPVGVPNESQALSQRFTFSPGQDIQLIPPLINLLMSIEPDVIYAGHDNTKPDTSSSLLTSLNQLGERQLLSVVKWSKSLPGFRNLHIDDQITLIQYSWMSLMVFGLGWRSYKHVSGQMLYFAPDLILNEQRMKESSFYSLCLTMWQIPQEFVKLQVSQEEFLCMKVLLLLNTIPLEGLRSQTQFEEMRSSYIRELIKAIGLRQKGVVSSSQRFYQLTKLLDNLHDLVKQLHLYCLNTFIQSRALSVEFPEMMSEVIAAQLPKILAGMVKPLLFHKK
Chain of Nucleoli Translocation, AR (gene 367) (P10275 whole entry, looked up, the tested form may be a part): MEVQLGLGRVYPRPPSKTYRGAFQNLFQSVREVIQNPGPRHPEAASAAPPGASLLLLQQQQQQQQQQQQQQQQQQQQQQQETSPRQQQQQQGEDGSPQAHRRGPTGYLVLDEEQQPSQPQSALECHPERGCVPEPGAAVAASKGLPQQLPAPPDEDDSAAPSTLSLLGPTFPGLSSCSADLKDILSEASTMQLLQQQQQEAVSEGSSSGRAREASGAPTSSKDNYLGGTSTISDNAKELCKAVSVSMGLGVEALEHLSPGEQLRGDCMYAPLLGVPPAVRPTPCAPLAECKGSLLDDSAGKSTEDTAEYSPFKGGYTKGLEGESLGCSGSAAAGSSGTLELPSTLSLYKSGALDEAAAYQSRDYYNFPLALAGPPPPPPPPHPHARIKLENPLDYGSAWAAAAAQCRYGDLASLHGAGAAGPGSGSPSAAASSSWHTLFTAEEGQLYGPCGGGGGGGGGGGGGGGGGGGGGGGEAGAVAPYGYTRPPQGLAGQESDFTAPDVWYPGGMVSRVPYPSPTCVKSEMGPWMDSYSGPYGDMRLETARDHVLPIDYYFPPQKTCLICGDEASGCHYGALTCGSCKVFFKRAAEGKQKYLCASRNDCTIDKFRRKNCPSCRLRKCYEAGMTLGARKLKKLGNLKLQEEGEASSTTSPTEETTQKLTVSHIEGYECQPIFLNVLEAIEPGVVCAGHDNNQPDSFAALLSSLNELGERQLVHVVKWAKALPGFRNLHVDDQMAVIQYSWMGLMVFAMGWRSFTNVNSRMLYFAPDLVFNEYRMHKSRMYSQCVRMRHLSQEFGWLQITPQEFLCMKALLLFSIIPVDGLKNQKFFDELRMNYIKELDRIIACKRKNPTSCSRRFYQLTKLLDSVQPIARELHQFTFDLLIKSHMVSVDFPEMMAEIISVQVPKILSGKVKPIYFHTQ

## CCCCCCCCC=CCCCCCCCC1=NCCN1CCO
[1]
  AC50: 36.3 µM (active)
[2]
  AC50: 93 µM (active)
[3]
  AC50: 13.3 µM (active)

## C=C1CC[C@H](O)C/C1=C/C=C1\CCC[C@]2(C)[C@@H]([C@H](C)/C=C/[C@H](C)C(C)C)CC[C@@H]12
[4]
  outcome: inactive
[5]
  outcome: inactive
[1]
  AC50: 19.8 µM (active)

## CCCOC(=O)c1c(Cl)c(Cl)c(Cl)c(Cl)c1C(=O)OCCC
[4]
  AC50: 21.2 µM (active)
[5]
  outcome: inactive
[6]
  outcome: inactive

## CC(=O)C1(C)CC2=C(CCCC2(C)C)CC1C (stereo not drawn)
[2]
  outcome: inactive
[3]
  outcome: inactive

## O=c1c(O)c(-c2ccc(O)cc2)oc2cc(O)cc(O)c12
[5]
  outcome: inactive
[6]
  outcome: inactive

## Clc1ccc(C(c2ccccc2Cl)C(Cl)Cl)cc1 (stereo not drawn)
[4]
  AC50: 13.1 µM (active)

## CCCCC1CCC(O)CC1 (stereo not drawn)
[2]
  outcome: inactive

## CC1CCC(C(C)C)C(O)C1 (stereo not drawn)
[2]
  outcome: inactive

## O=C(Nc1ccc2c(c1)Cc1ccccc1-2)C(F)(F)F
[7]
  outcome: inactive
[4]
  AC50: 62.9 µM (active)
[5]
  outcome: inactive
[6]
  outcome: inactive

## CCOC(=O)C(C#N)=C(c1ccccc1)c1ccccc1
[4]
  AC50: 23 µM (active)
[5]
  outcome: inactive
[6]
  outcome: inactive
